The values that follow come from article PMC7862700, “An all-to-all approach to the identification of sequence-specific readers for epigenetic DNA modifications on cytosine”.

What all share (assay): DAPPL (digital affinity profiling via proximity ligation, sequencing); 10 mM Tris-HCl pH 7.5, 50 mM NaCl, 1 mM DTT, 4% glycerol, room temperature, 30 min; GST-TFs on glutathione beads, 16-mer random dsDNA library, 0.1% formaldehyde crosslink after washing; high values mean tight binding
The target of assay [1] is T1, FEV (Homo sapiens, UniProt Q99581 1-238).
T1 sequence: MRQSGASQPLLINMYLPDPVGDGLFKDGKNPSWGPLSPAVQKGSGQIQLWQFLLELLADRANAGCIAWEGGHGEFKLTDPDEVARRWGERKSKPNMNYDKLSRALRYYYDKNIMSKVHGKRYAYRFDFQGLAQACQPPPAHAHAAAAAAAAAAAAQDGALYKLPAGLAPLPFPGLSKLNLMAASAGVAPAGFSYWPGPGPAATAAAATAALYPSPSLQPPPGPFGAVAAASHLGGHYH
Conditions: protein: recombinant; tags: N-terminal GST; dsDNA, one strand shown. The method, boiled down:
(§1)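 Human transcription factors were made in yeast as GST fusions, captured on glutathione beads and barcoded with DNA. With a tag-only sample included, the pool was incubated with 200 nmole of a random double-stranded 16-mer DNA library in Tris/NaCl/DTT/glycerol buffer at room temperature for 30 min, then crosslinked with 0.1% formaldehyde after washing, ligated by proximity, amplified and sequenced. For binding signal, each hexamer's read frequency for a factor is divided by its frequency for the tag-only sample.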

For assay [2], the target named is ETV5 (Homo sapiens, UniProt P41161 1-510). Particulars: protein: recombinant; tags: N-terminal GST; dsDNA, one strand shown. The method, boiled down: as §1
The target of assay [3] is HSF1 (Homo sapiens, UniProt Q00613 1-529). Conditions: protein: recombinant; tags: N-terminal GST; chain copies: 3; dsDNA, one strand shown. The method, boiled down: as §1
Assay [4] concerns the target T2, SPIC (Homo sapiens, UniProt Q8N5J4 1-248).
T2 sequence: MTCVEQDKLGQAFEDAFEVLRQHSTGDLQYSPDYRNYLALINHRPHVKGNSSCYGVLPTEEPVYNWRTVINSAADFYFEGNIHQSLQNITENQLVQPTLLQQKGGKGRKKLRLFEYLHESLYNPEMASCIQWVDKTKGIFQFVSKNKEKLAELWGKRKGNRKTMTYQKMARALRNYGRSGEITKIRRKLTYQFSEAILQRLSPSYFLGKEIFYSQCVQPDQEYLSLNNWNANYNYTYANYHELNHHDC
Particulars: protein: recombinant; tags: N-terminal GST; dsDNA, one strand shown. The method in brief: as §1

Assay [5] addresses ELF4 (Homo sapiens, UniProt Q99607 1-663). Particulars: protein: recombinant; tags: N-terminal GST; dsDNA, one strand shown. The method in brief: as §1
In assay [6] the target is T3, ELK4 (Homo sapiens, UniProt P28324-2 1-405).
T3 sequence: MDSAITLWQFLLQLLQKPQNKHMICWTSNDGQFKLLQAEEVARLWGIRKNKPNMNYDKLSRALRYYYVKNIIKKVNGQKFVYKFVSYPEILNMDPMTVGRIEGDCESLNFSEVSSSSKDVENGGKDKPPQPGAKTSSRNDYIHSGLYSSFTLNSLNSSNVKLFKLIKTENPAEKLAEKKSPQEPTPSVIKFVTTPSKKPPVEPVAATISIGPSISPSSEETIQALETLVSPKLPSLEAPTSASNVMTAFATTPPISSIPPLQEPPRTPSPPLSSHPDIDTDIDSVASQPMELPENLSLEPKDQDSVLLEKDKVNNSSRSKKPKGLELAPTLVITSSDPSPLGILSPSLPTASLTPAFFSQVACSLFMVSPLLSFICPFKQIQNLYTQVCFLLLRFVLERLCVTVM
Conditions: protein: recombinant; tags: N-terminal GST; dsDNA, one strand shown. The method in brief:
as §1

The target of assay [7] is T4, ETV2 (Homo sapiens, UniProt O00321 1-342).
T4 sequence: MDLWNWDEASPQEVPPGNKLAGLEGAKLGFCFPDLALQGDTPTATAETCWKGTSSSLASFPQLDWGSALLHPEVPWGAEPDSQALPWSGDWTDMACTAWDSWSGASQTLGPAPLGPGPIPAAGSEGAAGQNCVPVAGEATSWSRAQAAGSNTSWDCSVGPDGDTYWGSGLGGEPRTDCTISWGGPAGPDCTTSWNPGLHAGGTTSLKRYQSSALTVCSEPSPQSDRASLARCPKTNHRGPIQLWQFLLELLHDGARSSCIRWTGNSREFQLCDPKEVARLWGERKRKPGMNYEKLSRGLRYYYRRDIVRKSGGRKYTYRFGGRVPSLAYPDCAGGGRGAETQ
Conditions: protein: recombinant; tags: N-terminal GST; dsDNA, one strand shown. The method, boiled down:
as §1

Assay [8] addresses T5, ELF3 (Homo sapiens, UniProt P78545 1-371).
T5 sequence: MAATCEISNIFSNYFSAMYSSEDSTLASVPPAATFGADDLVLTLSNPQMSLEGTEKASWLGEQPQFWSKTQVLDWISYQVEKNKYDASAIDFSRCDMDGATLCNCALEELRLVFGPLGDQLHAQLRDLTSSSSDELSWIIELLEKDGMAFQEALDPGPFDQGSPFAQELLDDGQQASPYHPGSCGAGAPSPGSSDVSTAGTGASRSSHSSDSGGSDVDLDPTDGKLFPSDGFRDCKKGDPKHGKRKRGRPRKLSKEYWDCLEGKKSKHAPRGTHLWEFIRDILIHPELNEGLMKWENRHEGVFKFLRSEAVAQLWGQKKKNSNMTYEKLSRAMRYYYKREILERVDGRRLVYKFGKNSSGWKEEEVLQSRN
Particulars: protein: recombinant; tags: N-terminal GST; dsDNA, one strand shown. The method in brief: as §1

Assay [9] has as its target CRX (Homo sapiens, UniProt O43186 1-299). Conditions: protein: recombinant; tags: N-terminal GST; dsDNA, one strand shown. The method, boiled down:
as §1

Assay [10] deals with ETV1 (Homo sapiens, UniProt P50549 1-477). Conditions: protein: recombinant; tags: N-terminal GST; dsDNA, one strand shown. The method in brief:
as §1

Assay [11] deals with T6, ERF (Homo sapiens, UniProt P50548 1-548).
T6 sequence: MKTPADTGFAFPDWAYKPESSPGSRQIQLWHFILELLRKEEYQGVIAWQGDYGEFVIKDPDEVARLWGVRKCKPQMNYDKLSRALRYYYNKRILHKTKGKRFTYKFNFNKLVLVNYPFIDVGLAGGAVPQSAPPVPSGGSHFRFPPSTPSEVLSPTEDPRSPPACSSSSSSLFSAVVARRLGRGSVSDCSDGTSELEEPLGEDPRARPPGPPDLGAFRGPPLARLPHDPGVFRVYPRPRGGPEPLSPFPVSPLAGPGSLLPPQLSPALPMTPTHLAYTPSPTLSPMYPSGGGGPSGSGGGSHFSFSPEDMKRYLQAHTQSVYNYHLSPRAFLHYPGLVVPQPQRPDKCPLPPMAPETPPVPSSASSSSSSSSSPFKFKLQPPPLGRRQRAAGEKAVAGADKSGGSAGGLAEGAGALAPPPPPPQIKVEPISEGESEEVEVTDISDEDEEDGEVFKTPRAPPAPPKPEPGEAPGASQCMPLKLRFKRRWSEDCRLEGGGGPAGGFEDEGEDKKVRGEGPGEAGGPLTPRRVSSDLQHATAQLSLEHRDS
Conditions: protein: recombinant; tags: N-terminal GST; dsDNA, one strand shown. The method, boiled down:
as §1

For assay [12], the target named is T7, ETV3L (Homo sapiens, UniProt Q6ZN32 1-361).
T7 sequence: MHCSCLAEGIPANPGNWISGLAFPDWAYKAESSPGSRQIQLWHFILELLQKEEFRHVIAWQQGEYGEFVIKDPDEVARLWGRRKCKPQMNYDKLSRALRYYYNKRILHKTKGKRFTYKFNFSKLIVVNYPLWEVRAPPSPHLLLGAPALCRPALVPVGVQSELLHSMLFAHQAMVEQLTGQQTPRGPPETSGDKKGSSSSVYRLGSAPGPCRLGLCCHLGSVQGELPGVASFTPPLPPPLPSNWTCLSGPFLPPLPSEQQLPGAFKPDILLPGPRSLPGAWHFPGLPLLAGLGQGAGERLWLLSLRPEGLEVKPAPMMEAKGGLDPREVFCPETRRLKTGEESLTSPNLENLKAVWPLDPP
Particulars: protein: recombinant; tags: N-terminal GST; dsDNA, one strand shown. The method in brief:
as §1

Assay [13] deals with T8, ETS2 (Homo sapiens, UniProt P15036 1-469).
T8 sequence: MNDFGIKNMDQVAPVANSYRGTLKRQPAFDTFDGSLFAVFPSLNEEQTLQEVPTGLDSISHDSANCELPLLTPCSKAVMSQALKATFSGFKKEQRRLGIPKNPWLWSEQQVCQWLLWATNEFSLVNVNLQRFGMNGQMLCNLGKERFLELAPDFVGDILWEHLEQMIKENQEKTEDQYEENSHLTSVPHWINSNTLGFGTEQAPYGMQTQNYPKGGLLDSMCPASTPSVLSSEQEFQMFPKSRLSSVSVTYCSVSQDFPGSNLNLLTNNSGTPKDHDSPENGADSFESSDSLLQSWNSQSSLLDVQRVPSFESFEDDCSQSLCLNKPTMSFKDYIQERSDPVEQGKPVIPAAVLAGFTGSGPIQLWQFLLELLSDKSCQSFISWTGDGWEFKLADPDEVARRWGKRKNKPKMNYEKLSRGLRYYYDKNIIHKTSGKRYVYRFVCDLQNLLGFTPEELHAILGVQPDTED
Particulars: protein: recombinant; tags: N-terminal GST; dsDNA, one strand shown. The method in brief:
as §1

In assay [14] the target is T9, SPDEF (Homo sapiens, UniProt O95238 1-335).
T9 sequence: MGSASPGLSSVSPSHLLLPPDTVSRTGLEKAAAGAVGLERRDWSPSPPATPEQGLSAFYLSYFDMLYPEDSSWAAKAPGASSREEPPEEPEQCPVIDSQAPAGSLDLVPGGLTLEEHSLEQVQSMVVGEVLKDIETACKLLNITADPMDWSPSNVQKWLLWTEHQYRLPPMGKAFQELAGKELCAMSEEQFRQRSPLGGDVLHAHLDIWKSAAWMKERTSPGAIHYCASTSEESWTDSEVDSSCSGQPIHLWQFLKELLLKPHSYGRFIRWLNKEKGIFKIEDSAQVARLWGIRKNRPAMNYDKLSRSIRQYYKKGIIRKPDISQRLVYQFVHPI
Conditions: protein: recombinant; tags: N-terminal GST; dsDNA, one strand shown. The method, boiled down: as §1

Assay [15] addresses T10, ETV7 (Homo sapiens, UniProt Q9Y603 1-341).
T10 sequence: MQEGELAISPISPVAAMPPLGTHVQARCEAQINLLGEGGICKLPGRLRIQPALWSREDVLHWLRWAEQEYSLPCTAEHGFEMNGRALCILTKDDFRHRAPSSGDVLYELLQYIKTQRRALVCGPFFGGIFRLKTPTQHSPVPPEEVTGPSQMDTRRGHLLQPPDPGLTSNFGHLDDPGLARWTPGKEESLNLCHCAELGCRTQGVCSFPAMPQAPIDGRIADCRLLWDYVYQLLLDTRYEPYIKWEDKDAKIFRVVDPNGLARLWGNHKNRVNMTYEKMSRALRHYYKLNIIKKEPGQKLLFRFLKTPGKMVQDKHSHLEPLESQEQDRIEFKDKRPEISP
Particulars: protein: recombinant; tags: N-terminal GST; dsDNA, one strand shown. The method, boiled down: as §1

Assay [16] deals with T11, ELF5 (Homo sapiens, UniProt Q9UKW6-2 1-255).
T11 sequence: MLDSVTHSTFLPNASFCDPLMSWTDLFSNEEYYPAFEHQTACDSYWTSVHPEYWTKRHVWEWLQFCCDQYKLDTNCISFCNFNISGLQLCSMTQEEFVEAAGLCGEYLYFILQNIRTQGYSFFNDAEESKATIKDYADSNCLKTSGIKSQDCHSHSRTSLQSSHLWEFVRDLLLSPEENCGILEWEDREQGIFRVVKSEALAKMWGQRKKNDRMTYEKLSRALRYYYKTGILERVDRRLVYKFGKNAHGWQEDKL
Particulars: protein: recombinant; tags: N-terminal GST; dsDNA, one strand shown. The method, boiled down: as §1

Assay [17] deals with T12, ETV3 (Homo sapiens, UniProt P41162-2 1-143).
T12 sequence: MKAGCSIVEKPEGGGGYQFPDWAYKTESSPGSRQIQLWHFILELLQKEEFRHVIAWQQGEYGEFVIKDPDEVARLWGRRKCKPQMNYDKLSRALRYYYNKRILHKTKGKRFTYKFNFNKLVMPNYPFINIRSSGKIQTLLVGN
Particulars: protein: recombinant; tags: N-terminal GST; dsDNA, one strand shown. The method in brief: as §1

In assay [18] the target is ETV6 (Homo sapiens, UniProt P41212 1-452). Particulars: protein: recombinant; tags: N-terminal GST; dsDNA, one strand shown. The method in brief: as §1
Sequence of ETV6 (P41212 whole entry): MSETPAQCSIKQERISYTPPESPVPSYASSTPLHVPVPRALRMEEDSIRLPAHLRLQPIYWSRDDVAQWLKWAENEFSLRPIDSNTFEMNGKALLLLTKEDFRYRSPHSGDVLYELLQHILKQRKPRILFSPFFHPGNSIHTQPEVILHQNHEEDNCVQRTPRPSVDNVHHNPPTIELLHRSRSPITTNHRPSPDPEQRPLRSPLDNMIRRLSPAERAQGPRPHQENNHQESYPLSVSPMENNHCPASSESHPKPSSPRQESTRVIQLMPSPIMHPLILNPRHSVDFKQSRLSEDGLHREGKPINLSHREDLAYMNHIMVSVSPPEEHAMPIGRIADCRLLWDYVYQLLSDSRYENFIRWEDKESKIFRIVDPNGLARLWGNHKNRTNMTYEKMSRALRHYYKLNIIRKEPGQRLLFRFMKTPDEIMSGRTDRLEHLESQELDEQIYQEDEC

Sequence of HSF1 (Q00613 whole entry): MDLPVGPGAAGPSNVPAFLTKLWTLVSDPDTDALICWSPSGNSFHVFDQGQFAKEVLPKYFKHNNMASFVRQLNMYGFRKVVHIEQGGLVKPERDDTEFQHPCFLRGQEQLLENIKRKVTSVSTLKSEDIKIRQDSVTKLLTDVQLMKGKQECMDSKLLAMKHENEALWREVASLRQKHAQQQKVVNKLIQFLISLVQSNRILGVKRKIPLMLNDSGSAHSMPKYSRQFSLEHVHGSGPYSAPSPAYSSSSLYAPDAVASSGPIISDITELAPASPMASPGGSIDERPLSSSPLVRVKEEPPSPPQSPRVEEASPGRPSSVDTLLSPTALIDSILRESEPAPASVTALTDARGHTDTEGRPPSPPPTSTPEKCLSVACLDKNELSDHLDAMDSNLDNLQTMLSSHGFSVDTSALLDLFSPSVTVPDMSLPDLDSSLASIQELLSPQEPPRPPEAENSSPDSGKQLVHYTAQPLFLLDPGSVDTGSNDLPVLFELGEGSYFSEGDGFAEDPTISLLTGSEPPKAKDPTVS
Sequence of ETV1 (P50549 whole entry): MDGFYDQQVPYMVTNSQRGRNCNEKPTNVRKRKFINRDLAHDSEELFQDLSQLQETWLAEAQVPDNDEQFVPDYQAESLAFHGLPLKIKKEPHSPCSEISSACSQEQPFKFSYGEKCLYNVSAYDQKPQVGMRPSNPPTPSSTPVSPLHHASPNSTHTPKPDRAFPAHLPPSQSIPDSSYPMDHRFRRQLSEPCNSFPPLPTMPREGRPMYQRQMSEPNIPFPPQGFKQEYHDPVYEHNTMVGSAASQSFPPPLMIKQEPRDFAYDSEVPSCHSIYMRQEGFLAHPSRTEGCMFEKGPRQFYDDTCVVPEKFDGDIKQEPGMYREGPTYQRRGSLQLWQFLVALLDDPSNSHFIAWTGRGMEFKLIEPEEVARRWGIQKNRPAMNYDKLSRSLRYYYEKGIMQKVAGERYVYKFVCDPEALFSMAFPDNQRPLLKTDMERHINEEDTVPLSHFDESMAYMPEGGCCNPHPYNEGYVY
Sequence of CRX (O43186 whole entry): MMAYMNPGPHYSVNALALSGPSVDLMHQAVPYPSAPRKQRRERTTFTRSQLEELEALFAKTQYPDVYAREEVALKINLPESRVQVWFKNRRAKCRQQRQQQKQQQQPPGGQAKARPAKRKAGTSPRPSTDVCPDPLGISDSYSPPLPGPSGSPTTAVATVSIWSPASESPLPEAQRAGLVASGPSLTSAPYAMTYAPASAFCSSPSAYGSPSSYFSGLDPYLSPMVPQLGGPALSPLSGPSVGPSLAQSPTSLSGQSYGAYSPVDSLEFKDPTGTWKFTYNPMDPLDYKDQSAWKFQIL
Sequence of ELF4 (Q99607 whole entry): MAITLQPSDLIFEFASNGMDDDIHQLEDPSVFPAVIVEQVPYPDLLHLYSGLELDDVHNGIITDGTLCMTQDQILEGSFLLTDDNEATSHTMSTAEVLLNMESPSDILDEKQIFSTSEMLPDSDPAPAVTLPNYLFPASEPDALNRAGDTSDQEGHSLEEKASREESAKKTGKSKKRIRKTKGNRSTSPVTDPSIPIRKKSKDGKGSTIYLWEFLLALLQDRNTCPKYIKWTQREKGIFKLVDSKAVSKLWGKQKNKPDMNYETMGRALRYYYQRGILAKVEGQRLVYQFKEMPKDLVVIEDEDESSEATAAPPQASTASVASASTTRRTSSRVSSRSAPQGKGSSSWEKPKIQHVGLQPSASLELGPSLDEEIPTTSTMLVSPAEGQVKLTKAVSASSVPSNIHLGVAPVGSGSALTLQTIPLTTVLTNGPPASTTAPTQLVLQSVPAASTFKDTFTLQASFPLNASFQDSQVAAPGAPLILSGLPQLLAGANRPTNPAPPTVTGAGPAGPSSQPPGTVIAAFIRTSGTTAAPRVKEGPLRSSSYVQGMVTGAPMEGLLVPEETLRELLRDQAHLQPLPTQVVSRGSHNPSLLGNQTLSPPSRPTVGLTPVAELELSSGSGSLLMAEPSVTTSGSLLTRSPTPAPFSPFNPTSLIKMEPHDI
Sequence of ETV5 (P41161 whole entry): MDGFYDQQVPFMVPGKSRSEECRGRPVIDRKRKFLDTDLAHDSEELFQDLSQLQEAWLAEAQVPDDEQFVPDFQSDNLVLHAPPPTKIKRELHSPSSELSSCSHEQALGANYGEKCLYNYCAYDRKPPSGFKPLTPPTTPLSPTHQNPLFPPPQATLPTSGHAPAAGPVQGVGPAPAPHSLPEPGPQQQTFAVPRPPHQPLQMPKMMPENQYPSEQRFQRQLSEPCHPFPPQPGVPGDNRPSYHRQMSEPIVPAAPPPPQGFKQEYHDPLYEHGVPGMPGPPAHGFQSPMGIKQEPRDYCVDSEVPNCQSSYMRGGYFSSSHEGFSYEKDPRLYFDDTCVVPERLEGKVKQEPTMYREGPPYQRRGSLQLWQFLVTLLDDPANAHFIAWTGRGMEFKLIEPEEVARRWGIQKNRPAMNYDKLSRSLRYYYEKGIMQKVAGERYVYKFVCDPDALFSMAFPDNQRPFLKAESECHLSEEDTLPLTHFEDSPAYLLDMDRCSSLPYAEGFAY

For the sequence TATCTT, the binding signal in [1] is 1.33 fold enrichment (6-mer frequency, TF over GST control); in assay [2], 1.22 fold enrichment (6-mer frequency, TF over GST control); in assay [3] it was 1.48 fold enrichment (6-mer frequency, TF over GST control); in assay [4], 1.27 fold enrichment (6-mer frequency, TF over GST control); in assay [5], 1.24 fold enrichment (6-mer frequency, TF over GST control); in assay [6], 1.38 fold enrichment (6-mer frequency, TF over GST control). Further, the binding signal was 1.53 fold enrichment (6-mer frequency, TF over GST control) in assay [7]; 1.34 fold enrichment (6-mer frequency, TF over GST control) in assay [8]; 1.91 fold enrichment (6-mer frequency, TF over GST control) in assay [9]; 1.22 fold enrichment (6-mer frequency, TF over GST control) in [10]; 1.32 fold enrichment (6-mer frequency, TF over GST control) in assay [11]; 1.41 fold enrichment (6-mer frequency, TF over GST control) in assay [12]. Moreover, the binding signal in [13] is 1.29 fold enrichment (6-mer frequency, TF over GST control); in assay [14], 1.32 fold enrichment (6-mer frequency, TF over GST control); in [15], 1.22 fold enrichment (6-mer frequency, TF over GST control); in assay [16] it was 1.4 fold enrichment (6-mer frequency, TF over GST control); in assay [17] it was 1.25 fold enrichment (6-mer frequency, TF over GST control); in assay [18] it was 1.18 fold enrichment (6-mer frequency, TF over GST control).
